HT1080-NT tox: qHTS for induction of synthetic lethality in tumor cells producing 2HG: qHTS for the HT-1080-NT fibrosarcoma cell line; HT-1080-NT fibrosarcoma viability, CellTiter-Glo ATP luminescence, 48 h; Potency, µM (doses to about 46.1 µM), for the others: at the highest dose activity, negative = less viability, most hits filed as cytotoxic; 360,000 compounds, 1.6% hits;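 note: NT is the 2HG producing partner of a matched IDH1 knockdown line; potency is the fitted concentration of half-maximal effect; 0% = DMSO-treated cells and -100% = media-only wells without cells; nearly all actives have a fitted effect of over 55% in size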
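Compounds were tested in concentration-response format on HT-1080-NT cells for 48 hours at 37 degrees C. Cell viability came from CellTiter-Glo luminescence; curves were classified by r2, response magnitude and activity.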
HT1080 IDH1KD tx: qHTS for induction of synthetic lethality in tumor cells producing 2HG: qHTS for the HT-1080-IDH1KD cell line | 360,000 compounds, 2% hits | Potency, µM (highest dose often 46.1 µM), without a hit: top-dose activity, negative = toxicity, hits mostly cytotoxic | HT-1080 IDH1 knockdown viability, ATP luminescence, 48 h;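 note: potency is the fitted concentration of half-maximal effect; 0% = DMSO wells and -100% = cell-free medium wells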
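Luminescent ATP read-out (CellTiter-Glo, 10 min at room temperature) after 48 h compound exposure at 37 °C gave viability of IDH1-knockdown HT-1080 cells. Activity was normalised to DMSO and cell-free wells, then fitted as concentration-response curves.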
TDP1 cell CPT: qHTS for Inhibitors of human tyrosyl-DNA phosphodiesterase 1 (TDP1): qHTS in cells in presence of CPT | chicken DT40 Tdp1-/-;hTDP1 cells + 20 nM CPT, ATP luminescence, 48 h | Potency, µM (highest dose often 46.2 µM), inactives show top-dose activity change, negative = growth inhibition, hits mostly inhibitors | 420,000 compounds, 12% hits; note: potency is the fitted concentration of half-maximal effect; nearly all actives have a fitted effect of over 55% in size
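Chicken DT40 Tdp1-/- cells complemented with human TDP1, 400 cells/well, exposed to compounds plus 20 nM camptothecin for at least 48 h at 37 C; viability read as ATP content by CellTiter-Glo luminescence.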
IL1B secr inh: qHTS for Inhibitors of Inflammasome Signaling: IL-1-beta AlphaLISA Primary Screen; 360,000 compounds, 4.7% hits; AID 743279, 2014; activity change, % at 57.5 µM; THP-1 LPS/ATP IL-1B secretion, AlphaLISA, 16 h; hits give low values; in the data active = activity change below about -50%; inconclusive = mostly about -30% to -49%
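Secreted IL-1B measured by AlphaLISA bead assay after 16 h compound exposure of THP-1 cells; compounds (final up to 57.5 uM) added 1 h before LPS (250 ng/mL) and ATP (1.25 mM) stimulation; lower signal means less secretion.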
DT40 TDP1 no CPT: qHTS for Inhibitors of human tyrosyl-DNA phosphodiesterase 1 (TDP1): qHTS in cells in absence of CPT | DT40 Tdp1-/- hTDP1 cells, no CPT, ATP luminescence, 48 h | Potency, µM (series often up to 46.2 µM), for inactives: at the top dose activity change, negative = growth inhibition, most hits filed as inhibitors | 420,000 compounds, 15% hits | AID 686978, 2013; note: potency is the fitted concentration of half-maximal effect; nearly all actives have a fitted effect of over 55% in size
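Seeded 400 DT40-hTDP1 cells/well (vehicle DMSO, no 20 nM CPT); pinned compounds; ≥48 hr at 37 °C; CellTiter-Glo luminescence as viability measure.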
Active calls of the source: *; i = inactive; ? = inconclusive; nt = not tested or not shown; [ ] = another dose, or the depositor's remark. This is a sample that favours compounds with a hit; in the whole collection about 19% have one here. Unless noted, calls come from the whole dose curve; as a rule, active = well fitted curve in the direction sought with a large enough effect; inconclusive = small, poorly fitted or top-dose-only effect, or another doubt; inactive = no such curve, though single readings can be large; an effect the other way counts as inactive or inconclusive. Unless noted, % is set by controls: 0 for no effect and ±100 for the full control effect.

SMILES	HT1080-NT tox	HT1080 IDH1KD tx	TDP1 cell CPT	IL1B secr inh	DT40 TDP1 no CPT
Cc1cc(-c2nc(C)c(C(=O)NN)s2)no1	?	?	5%	12	-12%
C/C(=N/NC(=O)CNc1ccc(C)cc1)c1ccc(Br)s1	-23%	-28%	18µM*	-1	18µM*
O=C(c1ccco1)N1CCN(CC(O)COc2ccc3oc4ccccc4c3c2)CC1 (configuration not stated)	-29%	?	18µM*	-24	?
CC1CCN(C(=O)CSc2nc3ccccc3s2)CC1	9%	7%	12%	-15	-14%
COc1ccc(C(=O)OCC(=O)NCc2ccccc2)c(OC)c1OC	6%	-1%	11%	48	-19%
CCCCC(=O)N(C)c1c(CC)nc2c(OCc3ccccc3C)cccn12	-25%	-20%	29µM*	-22	29µM*
CCOC(=O)CCCCC(=O)c1[nH]c(=O)[nH]c1CN1CCOCC1	12%	6%	7%	-74*	2%
Cc1ccc(N(CCC#N)C(=O)CCl)cc1C	9.2µM*	13µM*	?	-98*	7.3µM*
Cc1cccc(C)c1NC(=S)N/N=C/c1c(Cl)cccc1Cl	8%	12%	?	4	21µM*
Cc1ccc2c(c1)ncc[n+]2CC(=O)c1ccc(F)cc1	nt	nt	10µM*	nt	10µM*
Cc1ccc(CN2CC(N3CCCCC3)CS2(=O)=O)cc1 (configuration not stated)	11%	21%	-23%	58	-16%
Cn1nc(CC(=O)Nc2ccc3c(c2)CCC3)c2ccccc2c1=O	-13%	2.9µM*	3.3µM*	89	1.6µM*
O=C1/C(=C/c2cccnc2)CCc2c1[nH]c1ccccc21	15µM*	13µM*	18µM*	-103*	?
O=C(N/N=C/c1c[nH]c2ccccc12)c1cc(-c2ccc(-c3ccccc3)cc2)n[nH]1	?	13µM*	?	78	?
COc1cccc(N2C(=O)CC(N3CCN(S(=O)(=O)c4ccccc4[N+](=O)[O-])CC3)C2=O)c1 (configuration not stated)	9%	10%	0%	8	8%
CCCCN1CC(COCc2ccccc2)Oc2cccc(Oc3ccccc3)c2S1(=O)=O (configuration not stated)	-6%	-1%	?	0	18µM*
COc1ccccc1NC(=O)C1CCN(c2cnccn2)CC1	nt	nt	-20%	nt	5%
CC(C)(C)NC(=O)C(c1cc2ccccc2o1)n1c(=O)c(-c2cc3ccccc3[nH]2)nc2ccccc21 (configuration not stated)	?	?	?	79	?
Cc1cc(N/N=C/c2ccc(O)cc2O)nc(-n2nc(C)cc2C)n1	-30%	?	0.23µM*	53	0.29µM*
O=C(NCc1ccccc1)C(c1ccccc1)N(C(=O)c1csnn1)c1ccccc1 (configuration not stated)	-3%	2%	?	-8	18µM*
O=C(N/N=C/c1cccc([N+](=O)[O-])c1)C1CC(=O)N(c2ccc(F)cc2)C1 (configuration not stated)	2%	5%	-25%	8	?
C[C@H]1CN([C@@H](C)CO)S(=O)(=O)c2ccc(C#CC3CC3)cc2O[C@@H]1CN(C)S(C)(=O)=O	12%	-1%	-27%	-4	?

Source: PubChem BioAssay (National Center for Advancing Translational Sciences (NCATS))
